Experimental findings from PubChem BioAssay (NCI) are described below.

Among the test systems are SK-MEL-2 melanoma; EKVX NSCLC; SN12C renal; UO-31 renal; TK-10 renal; ACHN renal; CAKI-1 renal; A498 renal; CCRF-CEM leukemia; MOLT-4 leukemia.
What all share (test): NCI-60 one-dose screen, 48 h (100 = growth as untreated, 0 = no growth, -100 = all killed)
Conditions in all cases: 10 µM unless noted

About 83,000 compounds went through this panel and 20% of them were active in at least one assay; those are over-represented in the sample as a whole.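 The endpoint reported here, percent growth, reads 100 for growth as untreated, 0 for no net growth and -100 for all cells dead.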 A number with no mark means an inactive call. Calls of active or inactive are those of the source. How the source made its calls: active means growth percent below 10; inactive means the rest.

Consider `NC(=S)N/N=C(/CCN1CCCC1)CC(C1=C(O)C2=CCCCC2OC1=O)c1ccccc1` (stereo not given), for which the growth is 93.2% with SK-MEL-2 melanoma; 63.3% in the test with EKVX NSCLC; 85.3% in the test on SN12C renal; 64.5% in the test with UO-31 renal; 120% with TK-10 renal; 89.4% with ACHN renal. The growth was 98.6% in the test on CAKI-1 renal, 109% in the test with A498 renal, 48.9% with CCRF-CEM leukemia and 64.8% with MOLT-4 leukemia.
Consider `COc1ccncc1S(=O)(=O)NC(=O)Nc1ccc(Cl)c(Cl)c1`, for which the growth in the test on SK-MEL-2 melanoma was 92.9%; in the test with EKVX NSCLC, 84.7%; with SN12C renal, 94.5%; with UO-31 renal it was 66.7%; in the test with TK-10 renal, 113%; in the test with ACHN renal it was 85.2%. Further, the growth was 84.4% in the test with CAKI-1 renal, 96.3% in the test with A498 renal, 81.7% with CCRF-CEM leukemia and 83.5% with MOLT-4 leukemia.
`CCOC(=O)CN1/C(=N/c2sc3c(c2C(=O)OCC)CCN(C(=O)OCC)C3)SC(=O)/C1=C\C(=O)OC`: the growth with SK-MEL-2 melanoma was 97.9%; in the test on EKVX NSCLC, 93.1%; in the test on SN12C renal, 85.7%; in the test on UO-31 renal, 73.6%; in the test on TK-10 renal it was 99%; in the test with ACHN renal it was 95%. Also, the growth in the test on CAKI-1 renal is 86.6%; in the test with A498 renal, 93.3%; in the test with CCRF-CEM leukemia it was 27.7%; in the test with MOLT-4 leukemia it was 53.8%.
For `Cc1ccc(S(=O)(=O)NCCNc2nccc(-c3c(-c4cccc(N)c4)nc4sccn34)n2)cc1`, the growth with SK-MEL-2 melanoma is 109%; in the test with EKVX NSCLC it was 83.5%; with SN12C renal, 81%; with UO-31 renal, 70.9%; with TK-10 renal, 116%; with ACHN renal, 86.4%. The growth was 81.8% in the test on CAKI-1 renal, 92.4% with A498 renal, 95.8% in the test with CCRF-CEM leukemia and 88% in the test on MOLT-4 leukemia.
For `CN(C)CCCN(c1nc(C(Cl)(Cl)Cl)ns1)c1nc(C(Cl)(Cl)Cl)ns1`, the growth in the test on SK-MEL-2 melanoma is 47%; in the test with EKVX NSCLC, 55.1%; in the test with SN12C renal it was 41.8%; with UO-31 renal, -84.7% (active); with TK-10 renal, 63.5%; with ACHN renal, 54.6%. Also, the growth with CAKI-1 renal was 43.9%; in the test on A498 renal, 73.7%; with CCRF-CEM leukemia it was 30.3%; in the test on MOLT-4 leukemia, 3.33% (active).
For `Oc1ccc2cc(Br)ccc2c1-c1c(O)ccc2cc(Br)ccc12`, the growth is 74.9% with SK-MEL-2 melanoma; 57.6% with EKVX NSCLC; 60.7% in the test on SN12C renal; 24.3% in the test with UO-31 renal; 52% with TK-10 renal; 23.1% in the test with ACHN renal. Also, the growth was 40.2% in the test on CAKI-1 renal, 72% in the test with A498 renal, 45% with CCRF-CEM leukemia and 40.2% with MOLT-4 leukemia.
On to `COc1ccc(-n2c(=O)sc3c(Cl)nc(C)nc32)c(OC)c1`, for which the growth was 99.4% with SK-MEL-2 melanoma; 75.9% in the test on EKVX NSCLC; 81% in the test with SN12C renal; -23.2% (active) in the test with UO-31 renal; 115% in the test with TK-10 renal; 95.6% in the test on ACHN renal. The growth with CAKI-1 renal is -58.1% (active); in the test with A498 renal it was 91.1%; in the test with CCRF-CEM leukemia, 55.9%; in the test with MOLT-4 leukemia, 78.2%.
For the compound `COc1cccc(-c2nc3sccn3c2-c2ccnc(NCCCNS(=O)(=O)c3ccc(C(F)(F)F)cc3)c2)c1`, the growth with SK-MEL-2 melanoma was 65.7%; in the test with EKVX NSCLC, 46%; in the test with SN12C renal, 47.9%; with UO-31 renal, 29.7%; in the test on TK-10 renal, 85.5%; in the test on ACHN renal, 56%. Besides, the growth in the test with CAKI-1 renal is 40.3%; in the test on A498 renal, 43%; in the test on CCRF-CEM leukemia, 40.4%; with MOLT-4 leukemia, 26.4%.
As for `CCCCCc1cc[n+](CC(=O)c2ccc([N+](=O)[O-])cc2)cc1`, the growth is 49.3% with SK-MEL-2 melanoma; 72.8% in the test on EKVX NSCLC; 90.9% with SN12C renal; 72.1% with UO-31 renal; 74.6% in the test on TK-10 renal; 103% in the test with ACHN renal. In addition, the growth was 113% in the test on CAKI-1 renal, 101% in the test with A498 renal, 89.2% in the test with CCRF-CEM leukemia and 100% with MOLT-4 leukemia.
Take `NC(=S)N/N=C1\CCCC(C(F)(F)F)C1` (stereo not given): the growth in the test with SK-MEL-2 melanoma was 102%; in the test on EKVX NSCLC, 84.7%; in the test with SN12C renal, 85.1%; with UO-31 renal, 64.8%; in the test with TK-10 renal, 112%; in the test on ACHN renal it was 91.8%. Besides, the growth in the test with CAKI-1 renal was 87.5%; in the test on A498 renal it was 128%; in the test on CCRF-CEM leukemia, 45.5%; with MOLT-4 leukemia it was 74.5%.
As to `C=C1C(=O)O[C@H]2[C@H]1CC/C(Cn1cc(-c3cccc(Cl)c3)nn1)=C\CC[C@@]1(C)O[C@@H]21`, the growth with SK-MEL-2 melanoma was -40.8% (active); in the test with EKVX NSCLC, -18.4% (active); in the test on SN12C renal, -37.1% (active); in the test on UO-31 renal, -95.4% (active); in the test with TK-10 renal, -97.1% (active); in the test on ACHN renal, -89% (active). Besides, the growth in the test with CAKI-1 renal is -82.2% (active); in the test with A498 renal, -26.2% (active); with CCRF-CEM leukemia, -40.8% (active); in the test with MOLT-4 leukemia, -18.6% (active).
With `CCNc1nc(S(=O)(=O)CC)nc2ccccc12`, the growth is 94.6% in the test on SK-MEL-2 melanoma; 95% in the test on EKVX NSCLC; 101% in the test with SN12C renal; 82.4% in the test on UO-31 renal; 112% in the test with TK-10 renal; 86.1% in the test on ACHN renal. Further, the growth with CAKI-1 renal is 72.8%; with A498 renal, 113%; with CCRF-CEM leukemia, 86.6%; in the test with MOLT-4 leukemia it was 91%.
As to `S=c1[nH]nc(-c2cc3ccc2CCc2ccc(cc2)CC3)n1C1CC1`, the growth is 110% in the test on SK-MEL-2 melanoma; 88.9% in the test with EKVX NSCLC; 94.8% with SN12C renal; 88.8% with UO-31 renal; 143% in the test on TK-10 renal; 102% in the test on ACHN renal. The growth in the test with CAKI-1 renal was 98.6%; in the test with A498 renal, 97.8%; in the test with CCRF-CEM leukemia it was 104%; in the test with MOLT-4 leukemia it was 105%.
